Screens deposited in PubChem BioAssay by The Scripps Research Institute Molecular Screening Center.
PP5 inh – blocks human protein phosphatase 5 activity. purified PP5c, OMFP substrate fluorescence. P53041. hit rate 0.18% among 320,000. inhibition, % at 6.7 µM. AID 1987;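 active = inhibition above the campaign's mean inhibition across all tested compounds plus 3 SD, cut at about 9.5% in these data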;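 note: 0% = DMSO only and 100% = 100 µM cantharidin control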
PAFAH1B3 FP inh – PAFAH1B3 (human) inhibition. Q15102. recombinant PAFAH1B3, FP-rhodamine probe, fluorescence polarization. inhibition, % at 3.39 µM. hit rate 0.28% among 340,000. AID 492972;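 active = inhibition above the screen-wide average of all tested compounds plus 3 SD, cut at about 25% in these data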;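 note: 0% = enzyme with DMSO only and 100% = wells lacking PAFAH1B3 protein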
Target sequence (Q15102 whole entry, looked up): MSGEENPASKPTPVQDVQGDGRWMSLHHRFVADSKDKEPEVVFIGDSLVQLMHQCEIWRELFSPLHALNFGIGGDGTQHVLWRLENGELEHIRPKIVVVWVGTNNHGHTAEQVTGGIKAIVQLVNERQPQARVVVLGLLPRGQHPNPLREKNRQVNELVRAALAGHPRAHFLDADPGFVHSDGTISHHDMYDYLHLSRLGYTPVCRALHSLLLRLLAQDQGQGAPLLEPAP
pPAFAH inh – pPAFAH (human) enzyme inhibition; Q13093; recombinant pPAFAH, FP-rhodamine probe fluorescence polarization; inhibition, % at 3.39 µM; hit rate 1.5% among 330,000; AID 463082;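 active = inhibition above the mean inhibition across the screen plus 3 SD, cut at about 25% in these data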;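 note: inhibitors block binding of the rhodamine activity-based probe so polarization drops; 0% = enzyme with DMSO and 100% = wells lacking pPAFAH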
PAFAH2 FP inh – PAFAH2 (human) inhibition; Q99487; recombinant PAFAH2, FP-rhodamine activity probe, fluorescence polarization; inhibition, % at 3.39 µM; hit rate 0.99% among 340,000;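 active = inhibition above the mean over all tested compounds plus 3 SD, cut at about 30% in these data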;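 note: inhibitors block probe labeling of enzyme so polarization drops; 0% = enzyme with DMSO and 100% = wells lacking PAFAH2 protein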
PAFAH1B2 FP inh – blocks human PAF acetylhydrolase 1b catalytic subunit 2; hit rate 1.2% among 340,000; inhibition, % at 3.39 µM; AID 492953; recombinant PAFAH1B2, FP-rhodamine activity probe, fluorescence polarization;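 active = inhibition above the mean of all tested compounds plus 3 SD, cut at about 24% in these data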;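 note: 0% = enzyme with DMSO and 100% = wells lacking PAFAH1B2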
Target sequence (P68402 whole entry, looked up): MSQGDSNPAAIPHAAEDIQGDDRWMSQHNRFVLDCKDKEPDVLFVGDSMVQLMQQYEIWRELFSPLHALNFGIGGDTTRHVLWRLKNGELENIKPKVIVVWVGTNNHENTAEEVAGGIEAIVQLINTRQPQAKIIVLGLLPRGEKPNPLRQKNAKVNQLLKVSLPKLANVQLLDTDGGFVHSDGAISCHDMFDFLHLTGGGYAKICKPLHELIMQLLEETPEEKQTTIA
Fh CTSL1 inh – cathepsin L1 inhibition, PFM18AAP counter-screen; recombinant F. hepatica cathepsin L1, Z-Leu-Arg-MCA fluorescence; inhibition, % at 5.96 µM; hit rate 0.49% among 300,000;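 active = inhibition above the mean of all tested compounds plus 3 SD, set per screening campaign, cut at about 17% in these data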;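 note: 0% = plate median of test compound wells and 100% = 1 µM Z-Phe-Ala-diazomethylketone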
PAFAH2 confirm – confirmation of human PAFAH2 inhibitors. shares compounds with PAFAH2 FP inh. recombinant PAFAH2, FP-rhodamine activity probe, fluorescence polarization. inhibition, % at 3.39 µM. hit rate 65% among 2,300;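 active = mean inhibition over three repeats above a set limit taken from the earlier primary screen, cut at about 30% in these data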;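 note: inhibitor blocks binding of rhodamine activity probe so polarization falls; 0% = enzyme with DMSO and 100% = wells lacking PAFAH2 protein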
* marks the source's active call; other numbers are inactive results; / = no result shown. Compounds with a hit are over-represented: about 3% of the library has one in this group of screens.

SMILES	PP5 inh	PAFAH1B3 FP inh	pPAFAH inh	PAFAH2 FP inh	PAFAH1B2 FP inh	Fh CTSL1 inh	PAFAH2 confirm
Cc1ccc(NC(=O)COC(=O)c2ccco2)cc1S(=O)(=O)N1CCOCC1	/	-3.2	-6.4	66.3*	2.3	/	60.4*
COc1ccc(C(=O)OCC(=O)Nc2ccc3c(c2)OCCO3)c(OC)c1	1.9	2.8	0.6	55.1*	4.2	/	50.3*
CCOc1ccc(-c2nc3ccccc3c(=O)o2)cc1	0.1	3.0	-1.4	54.2*	-4.5	-0.4	60.4*
CC1CCCC(NC(=O)COC(=O)c2n[nH]c3ccccc23)C1C (configuration not stated)	/	5.2	-11.1	78.6*	5.0	/	72.4*
Cc1ccc(OCC(=O)OCC(=O)NC2CCCC2)cc1C	2.1	8.1	11.6	-3.2	-0.6	/	/
CCOc1ccc(Br)cc1S(=O)(=O)Nc1ccc(C(=O)OCC(=O)Nc2ccc(C#N)cc2)cc1	3.1	-40.9	-11.8	36.1*	-14.3	2.6	29.9*
Cc1c(C(=O)OC2CCCC2C)[nH]c2c1C(=O)CCC2 (configuration not stated)	0.9	7.5	4.1	59.1*	0.4	3.1	38.7*
CC(=O)N1CCN(c2nc(-c3ccco3)c3c(c2C#N)CC(C)(C)SC3)CC1	1.9	1.7	16.5	13.7	4.5	2.3	/
COc1ccc(NC(=O)CN2C(=O)NC(C)(c3ccccc3)C2=O)c(OC)c1 (configuration not stated)	2.7	1.2	5.9	7.5	6.7	-0.9	/
Cc1cc2cc(CCNC(=O)CCc3ccccc3)c(=O)[nH]c2cc1C	0.7	1.6	2.2	9.3	17.1	-3.6	/
Cc1cc2c(cc(C(=O)N3CCC(C(=O)NC4CCCC4)CC3)n2Cc2c(F)cccc2Cl)o1	2.0	-1.9	-0.6	63.8*	3.7	-1.4	49.4*
COc1cc(C(=O)OCC(=O)NC2CCCCCC2)ccc1OCC(C)C	-1.5	3.6	16.1	88.1*	6.8	3.6	82.8*
CCN(CC)S(=O)(=O)c1ccc(-n2c(=O)c(C(C)C)c(C)n2C)cc1	3.3	1.4	3.1	-1.2	4.0	-1.3	/
Cc1cc(C)c2c(N)c3cccc(C)c3nc2n1	0.3	2.5	-1.1	0.2	0.4	-2.3	/
Cc1ccc(NC(=O)COC(=O)/C=C/c2ccccc2)cc1S(=O)(=O)N1CCOCC1	-2.6	-4.1	-1.3	58.4*	1.4	-6.2	34.0*
COc1cccc(/C=C2\SC(=S)N(NS(=O)(=O)c3ccc(C)cc3)C2=O)c1OC	0.6	6.5	16.0	32.8*	5.4	-1.3	21.8
O=C(COC(=O)/C=C/c1ccccc1[N+](=O)[O-])NCC(F)(F)F	-0.3	3.7	16.1	29.9*	-2.9	-11.1	16.2
Cc1cc(=O)[nH]c(SCC(=O)Nc2cc(S(=O)(=O)N3CCCC3)ccc2Cl)n1	0.1	1.8	3.6	6.2	2.9	1.8	/
Cc1nc2cc(N3CCN(C)CC3)c(NC(=O)Cc3ccccc3)cc2c(=O)n1Cc1ccccc1	-1.2	5.7	6.1	41.7*	-2.7	-0.3	26.7
CCN(CC)S(=O)(=O)c1ccc(Cl)c(NC(=O)COC(=O)C2CCCCC2)c1	2.6	3.4	7.5	46.0*	6.6	/	30.8*
CC1(C)CC(=NOC(=O)c2ccccc2)CC(C)(C)N1O	1.5	8.0	3.1	33.0*	6.3	1.5	31.8*
N/C(Cc1ccc(Cl)cc1Cl)=N\OC(=O)c1ccccc1	-0.4	4.8	1.5	77.8*	4.9	-0.8	77.7*
CC(C)=CC(=O)OCC(=O)Nc1cc([N+](=O)[O-])ccc1F	2.5	-0.5	-7.6	62.0*	-8.3	-9.9	68.1*
Cc1nnc(SCC(=O)Nc2sc3c(c2C#N)CCCC3)[nH]c1=O	-2.3	4.3	16.8	8.0	4.4	4.9	/
COc1cc(/C=C/C(=O)OCC(=O)Nc2cc(S(=O)(=O)N3CCCC3)ccc2Cl)cc(OC)c1OC	/	6.3	7.7	30.8*	0.3	/	26.0
O=C(COC(=O)C1CC1)Nc1ncc(Cl)cc1Cl	1.3	11.7	16.5	30.1*	4.7	-4.6	17.9
COc1ccc(Nc2nc(-c3ccncc3)nc3ccccc23)cc1	2.1	6.4	11.8	-0.2	-0.1	1.1	/
